From PubChem BioAssay
This is a sample that favours compounds with a hit; in the whole collection about 3.1% have one here.
BoNT F protease = blocks Botulinum neurotoxin F light chain protease; 360,000 compounds, 0.22% hits; inhibition, % at 10 µM; Multiplex microsphere protease cleavage assay, flow cytometry; in the data active = inhibition above about 35%, passing the limit was not always enough; inconclusive = no clear call, values can overlap the other calls; also: plate controls were buffer without enzyme for full effect and enzyme alone for no effect
BoNT A protease = inhibitors of Botulinum neurotoxin A light chain protease. inhibition, % at 10 µM. AID 588499. 360,000 compounds, 0.17% hits. multiplex microsphere protease substrate cleavage, flow cytometry; also: plate controls were buffer without enzyme for full effect and enzyme alone for no effect
Anthrax LF inh2 = inhibitors of Bacillus anthracis lethal factor protease; inhibition, % at 10 µM; multiplex microsphere protease cleavage assay, LF; P15917; 360,000 compounds, 0.12% hits; also: plate controls were buffer without enzyme for full effect and enzyme alone for no effect
Autofluor counter = flagged as autofluorescent in microsphere protease counterscreen. AID 624483. compound autofluorescence counterscreen, microsphere flow cytometry; hits give high values. 360,000 compounds, 3.1% hits. fluorescence intensity (concentration not given with the values); in the data active = fluorescence intensity above about 16000; inconclusive = no clear call, values can overlap the other calls
SSB-PriA inh = inhibitors of Klebsiella pneumoniae PriA binding to SSB C-terminal tail | AlphaScreen SSBct-PriA binding, biotinylated peptide | inhibition, % at 33 µM | 430,000 compounds, 0.6% hits | AID 1272365; in the data active = inhibition mostly above about 37%, no sharp cut-off; inactive = mostly below about 20%;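 also: plate controls were negative control peptide for no effect and reference peptide for full effect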
Starred values were filed as active, the others as inactive; ? = inconclusive; . = no result given; + = active, no number; ! = a repeat was not active. Rule as the data show it, unless noted: active = inhibition above about 30%; inconclusive = no clear call, values can overlap the other calls; inactive = below that.

SMILES	BoNT F protease	BoNT A protease	Anthrax LF inh2	Autofluor counter	SSB-PriA inh
COCCN(Cc1ccsc1)C(=O)Cc1c(F)cccc1Cl	.	.	.	.	-10.0
CO[C@@H](CNC(=O)Nc1ccccc1Cl)c1ccc(C)s1	.	.	.	.	-10.0
O=C(CCCc1ccccc1)NCCCN1CCOCC1	3.7	2.0	2.9	22241*	-7.2
CCCn1nc(NC(=O)CC(C)C)c2cc3ccccc3nc21	3.1	1.4	-0.1	22379*	-2.1
O=C(Nc1nc(-c2ccc3c(c2)OCO3)cs1)c1ccc(S(=O)(=O)N2CCc3ccccc32)cc1	.	.	.	.	-11.0
COc1ccc(C(=NNc2ccccc2C(=O)O)c2ccccc2)cc1	.	.	.	.	4.2
Cc1ccc(N2CCCS2(=O)=O)cc1NC(=O)C(=O)NCCCO	.	.	.	.	3.0
O=C(O)c1nc(N2CCCCC2)ncc1Cl	-9.0	-1.1	-2.7	2505	-5.6
COc1ccccc1-c1cc2c(c3c1ccn3C)C1CCC2O1 (stereo unspecified)	9.7	10.3	21.2	5495	.
CC1=CC(C)=Nc2ccc(C)cc2N1	-8.7	0.5	2.8	18983*!	-1.5
O=C(NC1CC1)C1CCCN(c2ccc(-c3ccc(F)cc3)nn2)C1 (stereo unspecified)	.	.	.	.	-6.0
Cc1nnc(NC(=O)c2sc3nc(-c4ccccc4)cn3c2C)s1	.	.	.	.	-13.0
O=C(NCc1ccco1)c1ccccc1NS(=O)(=O)c1ccc(Br)s1	0.4	0.5	-4.1	22236*	-11.9
Cc1ccc(-n2c([C@@H]3C[C@H]3c3ccccc3)n[nH]c2=S)cc1	-3.2	-0.1	1.1	2219	10.0
CCn1c(=O)c(C(=O)CN2CCN(S(=O)(=O)c3ccccc3)CC2)c(N)n(Cc2ccccc2)c1=O	-0.1	-1.0	-0.1	4362	9.4
COc1ccccc1-c1nnc(SCC(=O)Nc2ccc(S(N)(=O)=O)cc2)n1C	-5.8	-3.0	-3.7	21773*	3.6
CCC(=NNC(=O)c1ccccc1)c1ccc(OCCN2CCOCC2)cc1	.	.	.	.	-3.5
COc1cccc(N2CCN(c3ncnc4c3[nH]c3ccc(F)cc34)CC2C)c1 (stereo unspecified)	-3.2	-0.3	-8.7	3479	42.1*
CCn1c(SCC(=O)Nc2cc(C(C)(C)C)nn2-c2ccccc2)nnc1-c1cccs1	0.1	-0.2	-1.7	1983	-7.6
Cc1ccc2nc(C3CN(C(=O)c4ccc(Br)o4)C3)[nH]c2c1	.	.	.	.	0.0
COC(=O)c1ccccc1NC(=O)c1cc2nc(C3CC3)cc(C(F)(F)F)n2n1	-3.2	-4.3	-2.4	21329*	-12.8
CS(=O)(=O)Nc1cnc(N2CCOCC2)nc1	.	.	.	.	5.0
COc1ccc(C(=O)CSc2nnc(C3CC3)n2N)cc1	-0.1	?	1.0	22665*	-10.1
COC(=O)COc1cccc(NC(=O)c2cccc(C)c2)c1	1.2	0.0	-0.4	2153	-26.5
CCOC(=O)CN1C(=O)C(CC)Oc2ccccc21 (stereo unspecified)	-3.9	-2.5	-0.6	24132*	-13.2
SMILES	BoNT F protease	BoNT A protease	Anthrax LF inh2	Autofluor counter	SSB-PriA inh
O=c1c(O)c(-c2ccccc2)oc2ccccc12	12.4	15.8	24.5	5182	-15.9
Cc1cccc(Cn2cnc(N3Cc4ccccc4C3=O)n2)c1	.	.	.	.	-16.0
Cc1cc(N2C(=O)c3oc4ccccc4c(=O)c3[C@H]2c2ccccn2)no1	.	.	.	.	-8.0
COc1ccc(CN=CC2=C(O)CC(C)(C)CC2=O)cc1	-3.8	-1.6	-1.9	24658*	-15.8
NC(=O)C1CCN(C(=O)c2csc(-n3cccc3)n2)CC1	.	.	.	.	-16.0
CC(=O)n1cc(C2C(=O)CC(C)(C)CC2=O)c2ccccc21	5.9	2.9	-2.1	21921*	-17.0
O=C(c1cnccn1)N1CC(N2C(=O)C3CC=CCC3C2=O)C1 (stereo unspecified)	.	.	.	.	-12.0
O=C(Cn1nc2ccc(-c3ccc(Cl)cc3)nn2c1=O)NC1CCCCC1	.	.	.	.	-8.0
Cc1nc(CC(=O)c2ccc(O)cc2O)cs1	-11.7	?	-2.4	22193*	-21.8
COc1ccc(OC)c2sc(NNC(=O)c3ccc(S(=O)(=O)N(C)C)cc3)nc12	.	.	.	.	42.0*
CCCCCCCC(=O)N/N=C/c1ccc(Sc2cccc3cccnc23)o1	.	.	.	.	+
CN(C)CCN(C(=O)c1ccc(S(=O)(=O)N(C)c2ccccc2)cc1)c1nc2cc3c(cc2s1)OCO3	8.2	0.9	-2.2	5799	36.0*
Cc1ccc(-c2csc3ncnc(SCC(=O)Nc4nnc(C)s4)c23)cc1	3.5	?	-3.2	21425*	4.9
O=C(NCCn1ncc2c(=O)n(Cc3ccccc3F)cnc21)c1ccc(Br)o1	.	.	.	.	3.0
COc1ccc(-c2cc(C(=O)NC3CCCC3)no2)cc1	14.0	2.7	-1.2	5791	4.9
Cc1sc2nc(SCC(=O)OC(C)C)n(C)c(=O)c2c1C	-6.3	-2.0	-10.8	11032	-10.8
O=C1OCCC1Sc1nnc(-c2cccc(Br)c2)o1 (stereo unspecified)	0.2	1.5	-3.4	20056*	-32.2
CCOC(=O)c1ccc(N=Cc2c(O)n(-c3ccccc3F)c(=S)[nH]c2=O)cc1	2.8	-0.2	0.2	10675	7.8
Cc1cc(C)cc(OCC(=O)NN=Cc2ccncc2)c1	.	.	.	.	-5.5
Cc1cc(CNC(=O)Cc2c(F)cccc2Cl)nn1C	1.6	0.4	-2.9	19997*	-0.7
O=C(Cn1cnnn1)OCC(=O)c1ccc(Cl)s1	0.9	1.5	0.7	22766*	-27.4
COc1cc2ccccc2cc1C(=O)Nc1ncnc2c1CCC2	.	.	.	.	-15.0
CC(C)OP(=O)(OC(C)C)C(N)Cc1ccccc1 (stereo unspecified)	.	.	.	.	-7.0
CCCOc1ccc(C=NNc2ccccc2[N+](=O)[O-])c(OCCC)c1	.	.	.	.	32.8
CCOc1cc(CN2CCSCC2)ccc1O	-3.6	-1.6	-2.8	16487*	-10.7
SMILES	BoNT F protease	BoNT A protease	Anthrax LF inh2	Autofluor counter	SSB-PriA inh
Cc1ccc(-n2c(=O)c(C#N)cc3c(=O)n4cccc(C)c4nc32)cc1	-7.4	?	-0.3	20956*	0.1
COC(=O)C1=CN(CC2CCCO2)C=C(C(=O)OC)C1c1ccsc1 (stereo unspecified)	1.9	0.9	0.2	22638*	-7.3
COc1ccc(C(=O)CSc2nnc(-c3ccncc3)o2)cc1	.	.	.	.	7.0
CC1(C)CC(=O)C(C=NCC(O)c2ccccc2)=C(O)C1 (stereo unspecified)	-3.8	-3.0	-1.4	20941*	-17.2
CN(C)/C=C1\C(=O)N(c2ccc(Cl)cc2)CS1(=O)=O	-1.9	-1.4	-1.3	23839*	1.3
CCOc1ccc(NC(=O)Cc2cccc3ccccc23)c([N+](=O)[O-])c1	-4.5	-0.4	-1.5	2347	4.2
N[C@@H](Cc1c[nH]c2ccccc12)c1nnc(SCc2ccccc2F)o1	-3.9	1.2	-0.7	22370*	2.0
O=[N+]([O-])c1ccc(C(=Nc2cccc3ccccc23)N2CCOCC2)cc1	-4.3	-1.9	-4.5	17545*	48.5*
CCS(=O)(=O)c1ccc(CC(=O)Nc2nnc(Cc3cccs3)o2)cc1	.	.	.	.	28.0
CC(=O)NNC(=O)CCC(=O)Nc1ccccc1	-8.7	-1.1	-1.3	11331	-15.8
CON(C)C(=O)Nc1ccc(Cl)cc1	-3.7	-1.5	-5.1	16992*	-3.2
O=C(CSc1ncc(-c2ccc(Cl)c(Cl)c2)n1Cc1ccccc1)N1CCCC1	.	.	.	.	23.0
O=C1C(Cl)=C(NCCCN2CCOCC2)C(=O)N1CCc1ccccc1	-2.3	-0.3	-9.3	22919*	-7.4
COc1cc(NC(=O)COc2ccc(-n3ccnc3)cc2)cc(OC)c1	3.4	0.0	4.8	3882	9.9
O=C(Cc1ccc(-n2c(=S)[nH]c3ccccc3c2=O)cc1)N1CCC(N2CCCCC2)CC1	-2.9	-1.9	0.7	23979*	6.6
O=C(Cn1cnc2c(nnn2Cc2ccc(F)cc2)c1=O)NC1CCCC1	4.5	2.6	0.5	22114*	3.0
